Our source for the growth values is PubChem BioAssay (NCI).

About 83,000 compounds went through this panel and 20% of them were active in at least one assay; those are over-represented in the sample as a whole.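 Plates (96-well) were seeded with cells, treated with compound at one concentration, and incubated for 48 hours before percent growth was determined.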 Values without a mark were called inactive. Calls of active or inactive are those of the source. How the source made its calls: active means growth percent below 10; inactive means the rest.

Some test systems named below: NCI-H23 lung; NCI-H226 lung; NCI-H322M lung; HOP-62 NSCLC; NCI-H460 lung; HOP-92 NSCLC; NCI-H522 lung; A549/ATCC NSCLC; 786-0 renal; COLO 205 colon.
Common to all, as to experiment: NCI-60 one-dose screen, 48 h (100 = growth as untreated, 0 = no growth, -100 = all killed)
Details in all cases: 10 µM unless noted

Consider `CCOC(=O)c1noc2c1CCc1c-2cn(Cc2ccc(OC)cc2)c1-c1cc(OC)c(OC)c(OC)c1`, for which the growth in the assay with NCI-H23 lung is 42.9%; with NCI-H226 lung, 40.8%; in the assay on NCI-H322M lung, 52.2%; in the assay on HOP-62 NSCLC, 22.8%; with NCI-H460 lung, 8.9% (active); in the assay on HOP-92 NSCLC it was 63.4%. Also, the growth with NCI-H522 lung is 3.83% (active); in the assay on A549/ATCC NSCLC it was 43.5%; in the assay with 786-0 renal, 34.7%; with COLO 205 colon, 1.98% (active).

Turning to `OC(COc1ccccc1Cl)CN1CCN(c2ccc(Cl)cc2)CC1` (stereo not given), the growth is 107% in the assay with NCI-H23 lung; 94.5% in the assay on NCI-H226 lung; 101% in the assay on NCI-H322M lung; 108% in the assay on HOP-62 NSCLC; 104% in the assay on NCI-H460 lung; 85.8% in the assay on HOP-92 NSCLC. Besides, the growth was 92.6% in the assay on NCI-H522 lung, 112% in the assay with A549/ATCC NSCLC, 106% in the assay with 786-0 renal and 116% with COLO 205 colon.

With `COc1ccc(Cn2cc(COc3ccc4c5ccnc(C)c5n(CCCc5ccccc5)c4c3)nn2)cc1`, the growth is 85.6% in the assay on NCI-H23 lung; 99.4% in the assay with NCI-H226 lung; 79.5% with NCI-H322M lung; 90.7% in the assay with HOP-62 NSCLC; 62.6% in the assay with NCI-H460 lung; 83.3% in the assay on HOP-92 NSCLC. The growth in the assay on NCI-H522 lung was 64.4%; in the assay with A549/ATCC NSCLC it was 75.3%; in the assay with 786-0 renal, 80.4%; in the assay with COLO 205 colon, 69.2%.

For `O=C(O)c1ccc(-n2cc(/C=N/Nc3ccc(Cl)cc3)c(-c3ccc(F)c(F)c3)n2)cc1`, the growth is 84.9% in the assay on NCI-H23 lung; 95% in the assay on NCI-H226 lung; 72.5% in the assay on NCI-H322M lung; 107% in the assay on HOP-62 NSCLC; 93.1% with NCI-H460 lung; 81.5% with HOP-92 NSCLC. Besides, the growth is 47.6% in the assay with NCI-H522 lung, 78.9% in the assay with A549/ATCC NSCLC, 67.2% with 786-0 renal and 99.7% in the assay with COLO 205 colon.

For `COc1cc2ncnc(Oc3ccc(NC(=O)Nc4ccc(CN5CCOCC5)c(C(F)(F)F)c4)c4ccccc34)c2cc1OC`, the growth in the assay on NCI-H23 lung was 16.8%; in the assay with NCI-H226 lung, 1.53% (active); in the assay with NCI-H322M lung, 19.3%; in the assay on HOP-62 NSCLC, 66.8%; in the assay with NCI-H460 lung it was 25.4%; with HOP-92 NSCLC, -2.3% (active). Further, the growth in the assay with NCI-H522 lung is 19.8%; in the assay on A549/ATCC NSCLC, 23.1%; in the assay with 786-0 renal it was 37.1%; with COLO 205 colon, 13.4%.

For `Cc1ccc2c(C3C(C#N)=C(N)Oc4cc5ccccc5cc43)cc(=O)oc2c1` (stereo not given), the growth with NCI-H23 lung was 41%; with NCI-H226 lung it was 87.8%; with NCI-H322M lung, 42.7%; with HOP-62 NSCLC, 30.1%; in the assay with NCI-H460 lung it was 12.5%; in the assay on HOP-92 NSCLC, 75.7%. Further, the growth with NCI-H522 lung was 7.76% (active); with A549/ATCC NSCLC, 25.1%; with 786-0 renal, 26.2%; in the assay with COLO 205 colon, 2.72% (active).

For `O=C(Nc1ccc(Cl)c(Cl)c1)Nc1ccc(Cl)c([N+](=O)[O-])c1`, the growth with NCI-H23 lung was -14.4% (active); with NCI-H226 lung, 1.2% (active); in the assay with NCI-H322M lung, 6.27% (active); in the assay with HOP-62 NSCLC, -3.52% (active); in the assay on NCI-H460 lung, 1.62% (active); with HOP-92 NSCLC it was -23.2% (active). Moreover, the growth with NCI-H522 lung was -12.7% (active); in the assay with A549/ATCC NSCLC it was 4.45% (active); in the assay on 786-0 renal, 7.48% (active); with COLO 205 colon it was -80% (active).

For the compound `O=C(NCCNc1nccc(-c2c(-c3cccc(O)c3)nc3sccn23)n1)c1cccc(C(F)(F)F)c1`, the growth in the assay with NCI-H23 lung was 81%; in the assay with NCI-H226 lung, 88.5%; in the assay with NCI-H322M lung, 103%; in the assay on HOP-62 NSCLC, 114%; in the assay with NCI-H460 lung, 85.7%; with HOP-92 NSCLC it was 83.8%. The growth with NCI-H522 lung is 48.5%; with A549/ATCC NSCLC it was 71.3%; with 786-0 renal, 89.3%; in the assay with COLO 205 colon, 71.1%.

As to `Cc1cc(-c2ccccc2)nc2ccccc12`, the growth in the assay on NCI-H23 lung is 90.4%; in the assay with NCI-H226 lung, 90.2%; in the assay on NCI-H322M lung, 103%; in the assay on HOP-62 NSCLC it was 79.8%; in the assay on NCI-H460 lung, 103%; in the assay on HOP-92 NSCLC it was 95.7%. Further, the growth with NCI-H522 lung was 90.5%; with A549/ATCC NSCLC, 90.2%; with 786-0 renal, 109%; with COLO 205 colon, 96.5%.

Take `c1ccc2c(c1)Oc1cccnc1-n1nccc1-2`: the growth was 97.8% in the assay on NCI-H23 lung; 77.3% in the assay with NCI-H226 lung; 102% in the assay with NCI-H322M lung; 104% in the assay with HOP-62 NSCLC; 103% with NCI-H460 lung; 90% in the assay on HOP-92 NSCLC. The growth in the assay with NCI-H522 lung was 99.7%; in the assay with A549/ATCC NSCLC, 99.6%; in the assay with 786-0 renal, 103%; with COLO 205 colon, 119%.

Regarding `O=C1OC(=O)C2C3CC(c4ccccc43)C12` (stereo not given), the growth in the assay with NCI-H23 lung is 101%; with NCI-H226 lung, 110%; in the assay with NCI-H322M lung it was 107%; with HOP-62 NSCLC, 97.8%; in the assay on NCI-H460 lung, 113%; in the assay with HOP-92 NSCLC, 72.4%. Further, the growth in the assay with NCI-H522 lung was 105%; in the assay on A549/ATCC NSCLC it was 91.7%; in the assay with 786-0 renal, 102%; in the assay on COLO 205 colon, 97.8%.

On to `COc1ccc(-c2nn(-c3ccc(NC(=O)Nc4ccc(Cl)c(Cl)c4)cc3)cc2-c2ccncc2)cc1Cl`, for which the growth in the assay with NCI-H23 lung is 6.03% (active); in the assay with NCI-H226 lung, 6.82% (active); with NCI-H322M lung it was 47.2%; in the assay on HOP-62 NSCLC, 20.7%; in the assay with NCI-H460 lung it was -21.1% (active); in the assay with HOP-92 NSCLC, -17% (active). The growth in the assay on NCI-H522 lung was 0.622% (active); in the assay with A549/ATCC NSCLC it was 15%; in the assay with 786-0 renal, 2.7% (active); in the assay with COLO 205 colon it was -47.7% (active).

Regarding `CCOC(=O)C1CSC(C)(C(=O)OCC)N1` (stereo not given), the growth in the assay with NCI-H23 lung was 99.5%; with NCI-H226 lung it was 95.5%; with NCI-H322M lung, 104%; in the assay with HOP-62 NSCLC, 90.6%; in the assay with NCI-H460 lung, 106%; in the assay with HOP-92 NSCLC, 84.7%. For the same compound, the growth with NCI-H522 lung is 76.7%; in the assay on A549/ATCC NSCLC, 98.9%; with 786-0 renal it was 90.8%; in the assay with COLO 205 colon, 105%.
